Compounds without any hit were thinned out: in the full panel of roughly 83,000, 20% have a hit.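 48-hour exposure, single concentration, 96-well plates; percent growth endpoint where 0 means no net growth. Active: below 10.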 Activity calls are given as the source filed them.
Tested on: SF-539 CNS
Assay: NCI-60 one-dose screen, 48 h (100 = growth as untreated, 0 = no growth, -100 = all killed)
Conditions: 10 µM unless noted

Structure (SMILES) | growth
Fc1ccc(-c2nnc(-c3c(-c4ccc(F)cc4)nc4ncccn34)o2)cc1 | 94.4% (inactive)
S=c1[nH]nc2sc3ccccc3n12 | 106% (inactive)
Clc1ccc2nc(Cl)c3ccccc3c2c1 | 63.8% (inactive)
CCOC(Cc1c(N)[nH]c(=S)[nH]c1=O)OCC | 99.4% (inactive)
COc1ccc(-c2nnc(COc3ccc(NC(=O)Nc4cc(C(F)(F)F)cc(C(F)(F)F)c4)cc3F)o2)cc1 | 20.3% (inactive)
Clc1cccc(Cc2cn3cc(-c4ccccc4)nc3s2)c1 | 41.6% (inactive)
ClC1=C(Cl)C(Cl)=C(Cl)C1=C/C=C/c1ccccc1 | -92.4% (active)
O=[N+]([O-])c1cnc(Sc2ccncn2)c([N+](=O)[O-])c1 | 97.7% (inactive)
O=C(N1CCC(CN=c2cc3n(-c4ccc(Cl)cc4)c4ccccc4nc-3cc2Nc2ccc(Cl)cc2)CC1)N1CC1 | -88% (active)
COc1cc(/C=C2\CCC/C(=C\c3ccc(OCC4CO4)c(OC)c3)C2=O)ccc1OCC1CO1 (centres undefined) | 25.2% (inactive)
COc1ccc(-n2nnc(C(=O)O)c2-c2cc(OC)c(OC)c(OC)c2)cc1 | 103% (inactive)
Nc1nc(N)c([N+](=O)[O-])c(=O)[nH]1 | 106% (inactive)
Oc1[nH]c2ccccc2c1/C=c1/ccc2c(c1)N=C(c1cc(F)cc(F)c1)N=2 | 90.7% (inactive)
O=c1ccn(C2CCCO2)c(=O)[nH]1 (centres undefined) | 91.6% (inactive)
COc1ccc2nc3cc(Cl)ccc3c(Nc3cc(C(C)C)c(O)cc3C)c2c1 | 59.5% (inactive)
COc1ccc(-c2cnnn2-c2cc(OC)c3c(c2)OCO3)cc1 | -15.2% (active)
CC1=CC(=O)C(C(C)=Nc2ccccc2Cl)C(=O)O1 (centres undefined) | 101% (inactive)
O=[P@@]1(c2ccccc2)O[C@H](COCc2ccccc2)[C@@H](OCc2ccccc2)[C@H](OCc2ccccc2)[C@H]1NCc1ccccc1 | 27.2% (inactive)
COc1ccc(-c2noc(N)c2-c2cc(OC)c3c(c2)OCO3)cc1 | 9.14% (active)

Structure (SMILES) | growth
CN(C)c1nc(-c2ccco2)n2nc(-c3ccco3)cc2n1 | 94.7% (inactive)
COc1cccc(C2C(C#N)=C(N)Oc3cc(OC)ccc32)c1 (centres undefined) | -13.3% (active)
c1cnc2ccc3ncccc3c2c1 | 104% (inactive)
O=C(c1ccccc1)c1ccco1 | 92.5% (inactive)
CCOC(=O)C1=NN(c2ccc(Cl)cc2)C2C3N(c4ccc(Cl)cc4)N=C(C(=O)OCC)N3c3ccccc3N12 (centres undefined) | 116% (inactive)
Cc1cc(NC(=O)c2ccc(N)cc2)ccc1N=Nc1ccc2c(O)c(N=Nc3ccc(Cl)c(S(=O)(=O)O)c3)c(S(=O)(=O)O)cc2c1 | 87.3% (inactive)
O=C(Nc1cccc(C(F)(F)F)c1)Nc1ccc(OCc2nnc(-c3ccc(Cl)cc3)o2)c(F)c1 | 82.2% (inactive)
CCN1C(=O)c2ccc3c4c(ccc(c24)C1=O)C(=O)N(CCCNCc1ccccc1OC)C3=O | -96.4% (active)
C=C1c2c(C)nn(-c3ccc(C#CCOC4OC(CO)C(O)C(O)C4O)cc3)c2N(C)C23C[C@H]1C1(C)c4c(C)nn(-c5ccc(C#CCOC6OC(CO)C(O)C(O)C6O)cc5)c4N(C)C(C)(C[C@H]12)C3 (some centres undefined) | -15.3% (active)
O=C(Nc1ccc(OCc2nnc(-c3ccccc3)o2)c(F)c1)Nc1ccc(Cl)c(C(F)(F)F)c1 | 36.1% (inactive)
O=C(/C=C/c1ccccc1Cl)c1ccc(O)cc1 | 94.1% (inactive)
O=C(Nc1ccncc1)C(=O)c1cn(S(=O)(=O)c2cccc(F)c2)c2ccccc12 | 27.3% (inactive)
COc1cc(/C=C/C(=O)c2ccc(F)cc2)ccc1OCCCCCOc1cc2c(cc1OC)C(=O)N1CCCC1C=N2 (centres undefined) | -67.1% (active)
O=C(/C=C/c1ccc(O)c(O)c1)N1CCN(c2ccc(Cl)cc2)CC1 | 66.4% (inactive)
O=C(OCCBr)c1ccc(Cl)c([N+](=O)[O-])c1 | 102% (inactive)
COc1ccc2c(c1)/C(=C\c1c[nH]c3ccc(F)cc13)C(=O)N2 | 91.8% (inactive)
Cc1cc(C(=O)O)c(C)cc1C(=O)O | 113% (inactive)
O=C1/C(=N/O)CCc2ccccc21 | 88.5% (inactive)

Tested on: UACC-257 melanoma
Assay: as above
Conditions: 10 µM unless noted

Structure (SMILES) | growth
Fc1ccc(-c2nnc(-c3c(-c4ccc(F)cc4)nc4ncccn34)o2)cc1 | 107% (inactive)
S=c1[nH]nc2sc3ccccc3n12 | 111% (inactive)
Clc1ccc2nc(Cl)c3ccccc3c2c1 | 93.1% (inactive)
CCOC(Cc1c(N)[nH]c(=S)[nH]c1=O)OCC | 103% (inactive)
COc1ccc(-c2nnc(COc3ccc(NC(=O)Nc4cc(C(F)(F)F)cc(C(F)(F)F)c4)cc3F)o2)cc1 | 0.873% (active)
Clc1cccc(Cc2cn3cc(-c4ccccc4)nc3s2)c1 | 37.4% (inactive)
ClC1=C(Cl)C(Cl)=C(Cl)C1=C/C=C/c1ccccc1 | -80.7% (active)
O=[N+]([O-])c1cnc(Sc2ccncn2)c([N+](=O)[O-])c1 | -9.5% (active)
O=C(N1CCC(CN=c2cc3n(-c4ccc(Cl)cc4)c4ccccc4nc-3cc2Nc2ccc(Cl)cc2)CC1)N1CC1 | -94.4% (active)
COc1cc(/C=C2\CCC/C(=C\c3ccc(OCC4CO4)c(OC)c3)C2=O)ccc1OCC1CO1 (centres undefined) | 35.1% (inactive)
COc1ccc(-n2nnc(C(=O)O)c2-c2cc(OC)c(OC)c(OC)c2)cc1 | 102% (inactive)
Nc1nc(N)c([N+](=O)[O-])c(=O)[nH]1 | 103% (inactive)
Oc1[nH]c2ccccc2c1/C=c1/ccc2c(c1)N=C(c1cc(F)cc(F)c1)N=2 | 98.7% (inactive)
O=c1ccn(C2CCCO2)c(=O)[nH]1 (centres undefined) | 90.9% (inactive)
COc1ccc2nc3cc(Cl)ccc3c(Nc3cc(C(C)C)c(O)cc3C)c2c1 | 47% (inactive)
COc1ccc(-c2cnnn2-c2cc(OC)c3c(c2)OCO3)cc1 | 59.7% (inactive)
CC1=CC(=O)C(C(C)=Nc2ccccc2Cl)C(=O)O1 (centres undefined) | -17.3% (active)
O=[P@@]1(c2ccccc2)O[C@H](COCc2ccccc2)[C@@H](OCc2ccccc2)[C@H](OCc2ccccc2)[C@H]1NCc1ccccc1 | 22.5% (inactive)
COc1ccc(-c2noc(N)c2-c2cc(OC)c3c(c2)OCO3)cc1 | 50.8% (inactive)

Structure (SMILES) | growth
CN(C)c1nc(-c2ccco2)n2nc(-c3ccco3)cc2n1 | 106% (inactive)
COc1cccc(C2C(C#N)=C(N)Oc3cc(OC)ccc32)c1 (centres undefined) | 59.2% (inactive)
c1cnc2ccc3ncccc3c2c1 | 83.5% (inactive)
O=C(c1ccccc1)c1ccco1 | 89.3% (inactive)
CCOC(=O)C1=NN(c2ccc(Cl)cc2)C2C3N(c4ccc(Cl)cc4)N=C(C(=O)OCC)N3c3ccccc3N12 (centres undefined) | 119% (inactive)
Cc1cc(NC(=O)c2ccc(N)cc2)ccc1N=Nc1ccc2c(O)c(N=Nc3ccc(Cl)c(S(=O)(=O)O)c3)c(S(=O)(=O)O)cc2c1 | 87.5% (inactive)
O=C(Nc1cccc(C(F)(F)F)c1)Nc1ccc(OCc2nnc(-c3ccc(Cl)cc3)o2)c(F)c1 | 62.8% (inactive)
CCN1C(=O)c2ccc3c4c(ccc(c24)C1=O)C(=O)N(CCCNCc1ccccc1OC)C3=O | -88.6% (active)
C=C1c2c(C)nn(-c3ccc(C#CCOC4OC(CO)C(O)C(O)C4O)cc3)c2N(C)C23C[C@H]1C1(C)c4c(C)nn(-c5ccc(C#CCOC6OC(CO)C(O)C(O)C6O)cc5)c4N(C)C(C)(C[C@H]12)C3 (some centres undefined) | 34.2% (inactive)
O=C(Nc1ccc(OCc2nnc(-c3ccccc3)o2)c(F)c1)Nc1ccc(Cl)c(C(F)(F)F)c1 | 28.3% (inactive)
O=C(/C=C/c1ccccc1Cl)c1ccc(O)cc1 | 116% (inactive)
O=C(Nc1ccncc1)C(=O)c1cn(S(=O)(=O)c2cccc(F)c2)c2ccccc12 | 75.6% (inactive)
COc1cc(/C=C/C(=O)c2ccc(F)cc2)ccc1OCCCCCOc1cc2c(cc1OC)C(=O)N1CCCC1C=N2 (centres undefined) | 8.38% (active)
O=C(/C=C/c1ccc(O)c(O)c1)N1CCN(c2ccc(Cl)cc2)CC1 | 81.8% (inactive)
O=C(OCCBr)c1ccc(Cl)c([N+](=O)[O-])c1 | 86.8% (inactive)
COc1ccc2c(c1)/C(=C\c1c[nH]c3ccc(F)cc13)C(=O)N2 | 108% (inactive)
Cc1cc(C(=O)O)c(C)cc1C(=O)O | 104% (inactive)
O=C1/C(=N/O)CCc2ccccc21 | 90.7% (inactive)
